Results: PubChem BioAssay (NCI)
This is part of a sample that, as a whole, favours compounds with a hit. Of some 83,000 tested, about 20% had one in any assay.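 Values shown are percent growth following 48 h exposure of cells in 96-well plates to a single concentration of compound; below 10 was considered active.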 Activity calls are given as the source filed them.

How the values were obtained:
Assay in all cases: NCI-60 one-dose screen, 48 h (100 = growth as untreated, 0 = no growth, -100 = all killed)
Settings in all cases: 10 µM unless noted
NCI-H322M lung = system: NCI-H322M lung
HOP-62 NSCLC = system: HOP-62 NSCLC
NCI-H460 lung = system: NCI-H460 lung
HOP-92 NSCLC = system: HOP-92 NSCLC
NCI-H522 lung = system: NCI-H522 lung
A549/ATCC NSCLC = system: A549/ATCC NSCLC
786-0 renal = system: 786-0 renal
DU-145 prostate = system: DU-145 prostate
MALME-3M melanoma = system: MALME-3M melanoma
MDA-MB-231 breast = system: MDA-MB-231 breast
RXF 393 renal = system: RXF 393 renal
SF-268 CNS = system: SF-268 CNS
SF-295 CNS = system: SF-295 CNS
SF-539 CNS = system: SF-539 CNS
UACC-257 melanoma = system: UACC-257 melanoma
M14 melanoma = system: M14 melanoma
HCT-15 colon = system: HCT-15 colon
COLO 205 colon = system: COLO 205 colon
K-562 leukemia = system: K-562 leukemia

Measured: growth

COc1cccc(COc2ccc(/C=C3/C(=O)Nc4cc(Cl)ccc43)cc2)c1
inactive: NCI-H322M lung 83.9% | HOP-62 NSCLC 85.4% | NCI-H460 lung 103% | HOP-92 NSCLC 79.8% | NCI-H522 lung 84% | A549/ATCC NSCLC 92.4% | 786-0 renal 102% | DU-145 prostate 98.5% | MALME-3M melanoma 96.7% | MDA-MB-231 breast 78.2% | RXF 393 renal 88.7% | SF-268 CNS 99.5% | SF-295 CNS 103% | SF-539 CNS 93% | UACC-257 melanoma 104% | M14 melanoma 104% | HCT-15 colon 99.6%

O=C(N/N=C/c1ccc[nH]1)c1[nH]c2ccc(Br)cc2c1-c1ccccc1
active: NCI-H460 lung 2.17% | NCI-H522 lung -20.2% | COLO 205 colon 6.05% | K-562 leukemia 3.06% | SF-295 CNS 7.67% | HCT-15 colon 9.42%
inactive: NCI-H322M lung 32.4% | HOP-62 NSCLC 22.2% | HOP-92 NSCLC 15.5% | A549/ATCC NSCLC 17.6% | 786-0 renal 13.7% | DU-145 prostate 20.6% | MALME-3M melanoma 45.1% | MDA-MB-231 breast 14% | RXF 393 renal 53.2% | SF-268 CNS 25.3% | SF-539 CNS 14.2% | UACC-257 melanoma 30.3% | M14 melanoma 13.2%

CS(=O)(=O)c1ccc(-n2cc(/C=C/C(=O)c3ccc(NC(=O)CO[N+](=O)[O-])cc3)c(-c3ccc(Cl)cc3)n2)cc1
inactive: NCI-H322M lung 97.1% | HOP-62 NSCLC 103% | NCI-H460 lung 106% | HOP-92 NSCLC 90.2% | NCI-H522 lung 103% | A549/ATCC NSCLC 91.8% | 786-0 renal 67.6% | COLO 205 colon 111% | DU-145 prostate 101% | K-562 leukemia 119% | MALME-3M melanoma 100% | MDA-MB-231 breast 79.5% | RXF 393 renal 86.8% | SF-268 CNS 111% | SF-295 CNS 91.2% | SF-539 CNS 92.7% | UACC-257 melanoma 97.1% | M14 melanoma 91.6% | HCT-15 colon 96.2%

N#Cc1ccc(C(=O)CSc2nc(Nc3ccc(S(N)(=O)=O)cc3)c3ccccc3n2)cc1
inactive: NCI-H322M lung 107% | HOP-62 NSCLC 99.2% | NCI-H460 lung 111% | HOP-92 NSCLC 111% | NCI-H522 lung 99.8% | A549/ATCC NSCLC 108% | 786-0 renal 105% | COLO 205 colon 117% | DU-145 prostate 107% | K-562 leukemia 105% | MALME-3M melanoma 106% | MDA-MB-231 breast 105% | RXF 393 renal 109% | SF-268 CNS 109% | SF-295 CNS 102% | SF-539 CNS 102% | UACC-257 melanoma 101% | M14 melanoma 103% | HCT-15 colon 100%

COc1cccc(N2CCN(c3ncnc4c3[nH]c3ccc(F)cc34)C[C@@H]2C)c1
inactive: HCT-15 colon 18.6%
active: NCI-H322M lung -39.9% | NCI-H460 lung -17.2% | HOP-92 NSCLC -27.1% | NCI-H522 lung -91.8% | A549/ATCC NSCLC 2.18% | 786-0 renal -58.5% | DU-145 prostate -67.3% | K-562 leukemia -36% | MALME-3M melanoma -26.4% | MDA-MB-231 breast -4.16% | RXF 393 renal -27.1% | SF-268 CNS -1.64% | SF-295 CNS -14.9% | SF-539 CNS -32.2% | UACC-257 melanoma -27.6% | M14 melanoma -84.7%

COc1ccc(-c2nc3ccc(-c4nnc(SCC(=O)Nc5ccc(C(=O)/C=C/c6ccc(Cl)cc6)cc5)o4)cc3[nH]2)cc1OC
inactive: NCI-H322M lung 95.8% | HOP-62 NSCLC 103% | NCI-H460 lung 103% | HOP-92 NSCLC 105% | NCI-H522 lung 98.4% | A549/ATCC NSCLC 103% | 786-0 renal 103% | COLO 205 colon 116% | DU-145 prostate 109% | K-562 leukemia 92.7% | MALME-3M melanoma 95.1% | MDA-MB-231 breast 95.2% | RXF 393 renal 106% | SF-268 CNS 106% | SF-295 CNS 98% | SF-539 CNS 83.8% | UACC-257 melanoma 112% | M14 melanoma 108% | HCT-15 colon 97.1%

COc1cc(-c2nc3ccc(-c4nnc(SCC(=O)Nc5ccc(C(=O)/C=C/c6ccc(Cl)cc6)cc5)o4)cc3[nH]2)cc(OC)c1OC
inactive: NCI-H322M lung 96.2% | HOP-62 NSCLC 101% | NCI-H460 lung 105% | HOP-92 NSCLC 82.2% | NCI-H522 lung 92.6% | A549/ATCC NSCLC 101% | 786-0 renal 90.8% | COLO 205 colon 108% | DU-145 prostate 104% | K-562 leukemia 83.8% | MALME-3M melanoma 101% | MDA-MB-231 breast 91.6% | RXF 393 renal 112% | SF-268 CNS 99.2% | SF-295 CNS 97.7% | SF-539 CNS 74.7% | UACC-257 melanoma 112% | M14 melanoma 105% | HCT-15 colon 86.9%

CCOC(=O)c1sc(N)c(C(=O)OCC)c1C
active: HOP-92 NSCLC -7.89%
inactive: NCI-H322M lung 83.1% | HOP-62 NSCLC 52.6% | NCI-H460 lung 92.5% | NCI-H522 lung 56.9% | A549/ATCC NSCLC 65.3% | 786-0 renal 50.4% | COLO 205 colon 68.4% | DU-145 prostate 66.2% | K-562 leukemia 53.2% | MALME-3M melanoma 74% | MDA-MB-231 breast 37.4% | RXF 393 renal 29.9% | SF-268 CNS 42.7% | SF-295 CNS 81.5% | SF-539 CNS 38.1% | UACC-257 melanoma 78.3% | M14 melanoma 78% | HCT-15 colon 45.4%

COc1cccc(-c2nn(-c3ccccc3)cc2-c2ccnc(N3CCN(C(=O)Nc4ccc(F)cc4)CC3)c2)c1
inactive: NCI-H322M lung 79.2% | HOP-62 NSCLC 102% | NCI-H460 lung 69.5% | HOP-92 NSCLC 63.1% | NCI-H522 lung 36.2% | A549/ATCC NSCLC 55.9% | 786-0 renal 68.1% | DU-145 prostate 67.5% | K-562 leukemia 30.8% | MALME-3M melanoma 76.7% | MDA-MB-231 breast 52.6% | RXF 393 renal 63.4% | SF-268 CNS 85.3% | SF-295 CNS 64.8% | SF-539 CNS 66.9% | UACC-257 melanoma 85.8% | M14 melanoma 32.4% | HCT-15 colon 35.8%

CS(=O)(=O)Nc1ccc(-c2nn(-c3ccc(S(C)(=O)=O)cc3)cc2/C=C/C(=O)c2ccc(NC(=O)CO[N+](=O)[O-])cc2)cc1
inactive: NCI-H322M lung 102% | HOP-62 NSCLC 100% | NCI-H460 lung 110% | HOP-92 NSCLC 103% | NCI-H522 lung 99.1% | A549/ATCC NSCLC 101% | 786-0 renal 102% | DU-145 prostate 116% | K-562 leukemia 102% | MALME-3M melanoma 107% | MDA-MB-231 breast 93.4% | RXF 393 renal 95% | SF-268 CNS 108% | SF-295 CNS 97.2% | SF-539 CNS 101% | UACC-257 melanoma 103% | M14 melanoma 111% | HCT-15 colon 99.6%

O=C(CSc1nc2sc3c(c2c(=O)n1-c1ccc(Cl)cc1)CCCC3)NNC(=O)Nc1ccc(Cl)c(C(F)(F)F)c1
active: NCI-H522 lung 5.53% | SF-295 CNS 9.82%
inactive: NCI-H322M lung 52.2% | HOP-62 NSCLC 58.8% | NCI-H460 lung 11.8% | A549/ATCC NSCLC 34% | 786-0 renal 52.2% | COLO 205 colon 53.4% | DU-145 prostate 32.2% | K-562 leukemia 11.7% | MALME-3M melanoma 22.5% | MDA-MB-231 breast 61.2% | RXF 393 renal 70.5% | SF-268 CNS 67% | SF-539 CNS 73.1% | UACC-257 melanoma 46.5% | M14 melanoma 44% | HCT-15 colon 24.5%

Fc1ccc(-c2nc(C(Cl)Cl)nc3cc(-c4ccccc4)nn23)cc1
active: NCI-H322M lung -41.6% | HOP-62 NSCLC -19.5% | NCI-H460 lung -67.6% | NCI-H522 lung -41.4% | A549/ATCC NSCLC -45.1% | COLO 205 colon -76.3% | DU-145 prostate -18.2% | MALME-3M melanoma -15% | RXF 393 renal -70.1% | SF-295 CNS 6.38% | UACC-257 melanoma 1.45% | M14 melanoma -40.7% | HCT-15 colon 4.01%
inactive: HOP-92 NSCLC 12.8% | 786-0 renal 70% | K-562 leukemia 11.4% | MDA-MB-231 breast 11.8% | SF-268 CNS 24% | SF-539 CNS 32.8%

CC(C)Sc1nc(Nc2ccc(S(N)(=O)=O)cc2)c(C#N)c(-c2ccc(F)cc2)n1
inactive: NCI-H522 lung 73.5% | DU-145 prostate 25.1% | K-562 leukemia 36.3% | MALME-3M melanoma 14.8% | MDA-MB-231 breast 38.6% | SF-268 CNS 39.1% | UACC-257 melanoma 93.3% | M14 melanoma 17.9% | HCT-15 colon 43.5%

CCN1C(=S)N(CC)C2C1NN=C1SC(c3ccccc3)=CC(=O)N12 (stereo unspecified)
inactive: NCI-H322M lung 110% | HOP-62 NSCLC 100% | NCI-H460 lung 117% | HOP-92 NSCLC 103% | NCI-H522 lung 94.5% | A549/ATCC NSCLC 101% | 786-0 renal 104% | COLO 205 colon 115% | DU-145 prostate 117% | K-562 leukemia 57.1% | MALME-3M melanoma 105% | MDA-MB-231 breast 94% | RXF 393 renal 89% | SF-268 CNS 115% | SF-295 CNS 106% | SF-539 CNS 98% | UACC-257 melanoma 103% | M14 melanoma 106% | HCT-15 colon 78.2%

NS(=O)(=O)c1cccc(Nc2nc(SCC(=O)c3ccc(Br)cc3)nc3ccccc23)c1
inactive: NCI-H322M lung 97.6% | NCI-H460 lung 38.5% | HOP-92 NSCLC 38.2% | NCI-H522 lung 40.8% | A549/ATCC NSCLC 60.3% | 786-0 renal 14.2% | COLO 205 colon 75.8% | DU-145 prostate 69.4% | K-562 leukemia 44.7% | MALME-3M melanoma 54.7% | MDA-MB-231 breast 64.5% | RXF 393 renal 24.5% | SF-268 CNS 32.8% | SF-295 CNS 17.4% | SF-539 CNS 72% | UACC-257 melanoma 96.1% | M14 melanoma 80.2% | HCT-15 colon 67.4%

O=c1/c(=C\c2ccc(-c3ccccc3)o2)sc2nc(-c3ccccc3)nn12
inactive: NCI-H322M lung 105% | HOP-62 NSCLC 92.8% | NCI-H460 lung 106% | HOP-92 NSCLC 90% | NCI-H522 lung 98.3% | A549/ATCC NSCLC 103% | 786-0 renal 99.2% | COLO 205 colon 117% | DU-145 prostate 107% | K-562 leukemia 102% | MALME-3M melanoma 102% | MDA-MB-231 breast 97.9% | RXF 393 renal 115% | SF-268 CNS 96.8% | SF-295 CNS 105% | SF-539 CNS 105% | UACC-257 melanoma 106% | M14 melanoma 100% | HCT-15 colon 91.8%
